Measurements from PubChem BioAssay (NCATS).
Results filed as inconclusive are left out. The source made the active and inactive calls. Calls follow the shape of the dose curve; as a rule, active = well fitted inhibition curve with a large enough effect; inconclusive = small, poorly fitted or top-dose-only effect; inactive = flat fitted curve, though single readings scatter.

What was measured:
Experiment in all cases: qHTS profiling for inhibitors of Plasmodium falciparum proliferation (AID 504749); also: nearly all actives have a fitted effect of over 60% in size
Settings in all cases: P. falciparum in erythrocytes, SYBR Green DNA, 72 h; series mostly up to 28.7 µM
CP262 = test system: CP262
In short: (§1)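 P. falciparum-infected erythrocytes (0.3% parasitemia, 2.5% hematocrit) incubated with compound 72 h at 37 C, 5% CO2. Parasite DNA detected by SYBR Green after lysis, overnight at room temperature; normalised to 0.29 uM artemisinin and DMSO.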

CP265 = test system: CP265
In short: as §1

CP266 = test system: CP266
In short: as §1

CP268 = test system: CP268
In short: as §1

CP269 = test system: CP269
In short: as §1

CP286 = test system: CP286
In short: as §1

CP291 = test system: CP291
In short: as §1

CP297 = test system: CP297
In short: as §1

CP305 = test system: CP305
In short: as §1

CP315 = test system: CP315
In short: as §1

CP325 = test system: CP325
In short: as §1

CP329 = test system: CP329
In short: as §1

DFO2036 = test system: DFO2036
In short: as §1

DIV14 = test system: DIV14
In short: as §1

DIV17 = test system: DIV17
In short: as §1

DIV30 = test system: DIV30
In short: as §1

Dd2 = test system: Dd2
In short: as §1

ECU = test system: ECU
In short: as §1

FAB9 = test system: FAB9
In short: as §1

GB4 = test system: GB4
In short: as §1

HB3 = test system: HB3
In short: as §1

ICS = test system: ICS
In short: as §1

JCK = test system: JCK
In short: as §1

N140 = test system: N140
In short: as §1

P93_24 = test system: P93_24
In short: as §1

P94_40 = test system: P94_40
In short: as §1

PAD = test system: PAD
In short: as §1

PC15 = test system: PC15
In short: as §1

PC49 = test system: PC49
In short: as §1

SC27B = test system: SC27B
In short: as §1

TAB109 = test system: TAB109
In short: as §1

TAB113 = test system: TAB113
In short: as §1

TAB165 = test system: TAB165
In short: as §1

W2 = test system: W2
In short: as §1

Measured: Potency

CCCC[C@H]1C(=O)N(c2ccccc2)N(c2ccc(O)cc2)C1=O
inactive: all assays above
